An excerpt weighted towards active compounds, which were near 6.8% of everything screened.
DPM-DC inhibit: inhibitors of Streptococcus pneumoniae diphosphomevalonate decarboxylase | purified DPM-DC, PK/LDH coupled NADH fluorescence | calls only at 10 µM | hit rate 0.49% among 65,000 | AID 556;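 active means the 320 compounds with the highest percent inhibition in the single-dose primary screen, excluding strongly autofluorescent ones, cut at about 32% in these data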;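 further: kinetic rate of NADH fluorescence loss reporting ADP formed by the decarboxylase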
MK inhibit: inhibitors of Streptococcus pneumoniae mevalonate kinase. inhibition, % at 10 µM. purified MK, PK/LDH-coupled NADH absorbance 340 nm. hit rate 0.48% among 65,000;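 active means ranked among the strongest by inhibition in the single 10 µM screen, a fixed top-ranked set picked for dose follow-up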
Spn PMK inh: S. pneumoniae PMK inhibition; AID 539; purified PMK, PK/LDH-coupled NADH absorbance 340 nm; inhibition, % at 10 µM; hit rate 0.49% among 65,000;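 active means top-ranked compounds by inhibition in the single 10 µM screen, taking a fixed number of the strongest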
NADH enzymes: inhibitors of enzymes used to reach an NAD/NADH endpoint; coupled PK/LDH NADH assays, four targets; IC50, µM (doses to about 10 µM); hit rate 0.02% among 65,000;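 active means single-dose screening hits from any of four coupled enzyme assays that gave an IC50 when retested across doses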;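 further: the DPM-DC format reads NADH fluorescence rather than 340 nm absorbance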
A340 absorber: absorbance at 340 nm; compound absorbance at 340 nm, fold over control; fold change at 10 µM; 65,000 tested, under 10 active; AID 708;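 active means at 10 µM dose, initial 340 nm absorbance at least 2 fold that of control wells; inactive means change under 2 fold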;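 further: initial absorbance extrapolated from kinetic A340 decline of NADH oxidation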
Fluor 339 460: intrinsic fluorescence of library compounds, ex339/em460 – biochemical, MLSMR library, data from DPM-DC assay, artefact control, profiling panel | AID 709 | hit rate 5.5% among 65,000 | fluorescence fold increase at 10 µM | compound autofluorescence, ex339/em460 nm, NADH buffer; stronger effect = higher value; 1 = no-compound wells, NADH background;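 active means at 10 µM, mean starting fluorescence two-fold or more over control wells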;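 further: signal is the first read of a kinetic run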
Each line names hits and unclear results; the compound was inactive in the other large screens; [ ] = dose if it differs, or a comment.

Cn1nc(-c2ccc(Cl)cc2)c2cc(C(=O)N3CCOCC3)sc21	none
Cc1cc(C2C(=O)C(C(=O)c3ccc(Cl)cc3)C(=O)CC2(C)C)on1 (stereo not given)	none
COc1cc2cc(CN(C(=O)NC3CCCCC3)C3CCCC3)c(=O)[nH]c2cc1OC	Fluor 339 460 3.9 (not shown: DPM-DC inhibit)
CCOC(=O)C1CCN(C(=O)CCCCn2c(=O)[nH]c3ccccc3c2=O)CC1	none
O=c1c2cc(N3CCOCC3)ccc2[nH]c(=S)n1CCN1CCCC1	Fluor 339 460 2.6
COc1ccccc1C(=O)NCCN1CCN(C(=O)c2ccccc2OC)CC1	none
COc1ccccc1Oc1coc2cc(OC(=O)N3CCOCC3)ccc2c1=O	none
Cc1ccc2nc(-c3ccc(S(=O)(=O)N4CCOCC4)cc3)cn2c1	Fluor 339 460 3 (not shown: DPM-DC inhibit)
O=C(CSc1nnc(CN2CCOCC2)n1-c1ccccc1)Nc1ccc(Cl)cc1	none
Clc1cccc(Nc2ncnc3c2cnn3-c2ccccc2)c1	Fluor 339 460 2.1
N#Cc1nc(Cc2cccc3ccccc23)oc1NCc1ccc(F)cc1	none
COc1ccc(-c2ccc(-c3noc(-c4ccco4)n3)c(OC)n2)cc1	Fluor 339 460 3.7 (not shown: DPM-DC inhibit)
Cc1nc2oc3c(NCC4CCCO4)ncnc3c2c2c1COC(C)(C)C2 (stereo not given)	DPM-DC inhibit active, Fluor 339 460 2.14
Cc1nc2cc(C(=O)O)ccc2s1	none
O=C(NCCN1CCN(c2ccccc2F)CC1)c1cccn2c(=O)c3ccccc3nc12	Fluor 339 460 3.1
Cc1ccc(C2C=C(c3ccc4c(c3)OCO4)Nc3ncnn32)cc1 (stereo not given)	Fluor 339 460 3
C=CCNc1ncnc2c1[nH]c1ccccc12	Fluor 339 460 2.5
COc1ccc(-c2nc(C#N)c(NC(C)C)o2)cc1	Fluor 339 460 2.3 (not shown: DPM-DC inhibit)
CC1CCCCN1S(=O)(=O)c1ccc(NC(=O)CSc2nnnn2C)cc1 (stereo not given)	none
CCN(CC)CCN1C(=O)c2ccccc2NC1c1cc(OC)c(OC)c(OC)c1 (stereo not given)	Fluor 339 460 2.3 (not shown: DPM-DC inhibit)
Cc1cc(=O)oc2cc(OC(C)C)ccc12	Fluor 339 460 2.1 (not shown: DPM-DC inhibit)
COCC(=O)Nc1nc2n(n1)C(c1ccc(Cl)cc1)CC(c1ccc(OC)cc1)N2 (stereo not given)	Fluor 339 460 2.5
CN(C)S(=O)(=O)c1cccc(C(=O)N2CCc3ccccc32)c1	none
O=C1CCCc2nc(N3CCc4ccccc43)ncc21	none
CCOC(=O)c1cnn2c(C(F)(F)F)cc(-c3ccccc3)nc12	Fluor 339 460 2.2 (not shown: DPM-DC inhibit)
Cc1cc(C(=O)CSc2nnnn2-c2ccccc2)c(C)n1CC1CCCO1 (stereo not given)	none
c1ccc(-c2nn3c(-c4ccco4)nnc3s2)nc1	none
CCC(=O)Nc1ccc(-c2nnc(-c3ccccc3)o2)cc1	Fluor 339 460 2.36 (not shown: DPM-DC inhibit)
CC(C)(C)NC(=O)CSc1ncnc2c1nnn2Cc1ccccc1Cl	Spn PMK inh 40
CCn1c(=O)c2cc(C(=O)NCCN3CCOCC3)sc2c2ccccc21	Fluor 339 460 2.1 (not shown: DPM-DC inhibit)
O=C(NCc1cccs1)c1cc2ccccc2o1	none
Cc1cc(C)c(S(=O)(=O)N2CCN(CCO)CC2)c(C)c1	none
O=C(CN1CCC(NC(=O)c2cccc(F)c2)CC1)NCc1ccccc1F	none
CN1CCc2c(sc3c2c(=O)n(-c2ccccc2)c2nnc(SCc4ccc(Cl)cc4)n32)C1	none
Cc1ncoc1C(=O)Nc1nccs1	none
O=C(c1cccn2c(=O)c3cc(Cl)ccc3nc12)N1CCOCC1	Fluor 339 460 3.3 (not shown: DPM-DC inhibit)
Cc1nnc(SCCn2c(N3CC(C)CC(C)C3)nc3c2c(=O)[nH]c(=O)n3C)s1 (stereo not given)	none
CC1CCC(N2CCN(S(C)(=O)=O)CC2)CC1 (stereo not given)	none
Cc1ccc(-n2c(CSc3nc(C)cc(C)n3)nnc2SCC(=O)N2CCCC2)cc1	none
Cc1ccc2nc(-c3ccc(SCC(=O)O)nc3)[nH]c2c1	DPM-DC inhibit active, Fluor 339 460 3.83
COc1nc(-c2ccccc2)ccc1-c1noc(-c2cccs2)n1	Fluor 339 460 2.2
COc1ccccc1Oc1c(C)oc2cc(OC(=O)c3ccco3)ccc2c1=O	Fluor 339 460 2.6
C=CC[N+](C)(C)CCCNC(=O)/C=N/O	none
COc1ccc(NC(=O)c2nnn(Cc3ccc(SC)cc3)c2N)c(OC)c1	DPM-DC inhibit active
COc1ccccc1CC(=O)Nc1ccc(-c2nnc(-c3ccco3)o2)cc1	Fluor 339 460 2.27 (not shown: DPM-DC inhibit)
Cn1c(=O)[nH]c(=O)c2c1nc(NC1CCCCC1)n2Cc1ccccc1	DPM-DC inhibit active, Fluor 339 460 2.5
CCCc1nc2oc(C(=O)OCC)c(N)c2c2c1COC(C)(C)C2	Fluor 339 460 3.93 (not shown: DPM-DC inhibit)

From PubChem
